# Bioassay records: PubChem BioAssay, NMMLSC
# BoNT-A LC inh2 – BoNT/A light chain protease inhibitors, primary screen, biochemical, flow cytometry, MLPCN library; multiplex microsphere protease substrate cleavage; inhibition, % at 10 µM; 360,000 tested, 0.17% active; AID 588499, 2011
# BoNT F protease – BoNT/F light chain protease inhibitors, primary screen, biochemical, flow cytometry, MLPCN library | inhibition, % at 10 µM | 360,000 tested, 0.22% active | AID 588497, 2011 | Multiplex microsphere protease cleavage assay; in the data active = inhibition above about 35%, passing the limit was not always enough; inconclusive = no clear call, values can overlap the other calls
# Bead autofluor – flagged as autofluorescent in microsphere protease counterscreen | compound autofluorescence counterscreen, microsphere flow cytometry; stronger effect = higher value | fluorescence intensity (concentration not given with the values) | 360,000 tested, 3.1% active; in the data active = fluorescence intensity above about 16000; inconclusive = no clear call, values can overlap the other calls
# Anthrax LF inh2 – Bacillus anthracis LF protease inhibitors, primary screen, biochemical, multiplex microsphere, MLPCN library; inhibition, % at 10 µM; 360,000 tested, 0.12% active; multiplex microsphere protease cleavage assay; Lethal factor (Bacillus anthracis), P15917
# A number is an active result; - = inactive; ? = inconclusive. In the library only some 3.5% were active in any assay of this set; here they are far more common. Cut-off read from the data, not from the text of the source, unless noted: active = inhibition above about 30%; inconclusive = no clear call, values can overlap the other calls; inactive = below that.
SMILES,BoNT-A LC inh2,BoNT F protease,Bead autofluor,Anthrax LF inh2
COc1ccccc1N1CCN(C2CCCN(C(=O)CCc3ccccn3)C2)CC1 (stereo not drawn),-,-,-,-
CCN(CC)c1ncnc2c1cnn2Cc1ccc(Cl)cc1,-,-,-,-
c1ccc(CSc2nnc(-c3cccs3)n2Cc2ccco2)cc1,-,-,20965,-
COc1ccc(CNC(=O)C2CCN(c3cc(C(=O)Nc4cccc(OC)c4)ccn3)CC2)cc1,-,-,-,-
COC(=O)CSc1nnc(CNC(=O)c2ccc(S(=O)(=O)N3CCOCC3)cc2)n1C,-,-,-,-
CCOc1cc([C@H]2[C@@H]3CCCC[C@]3(O)CCN2CC(=O)NCc2ccco2)ccc1O,-,-,22611,-
COC(=O)c1ccc(NC(=O)CN(C)S(=O)(=O)c2ccc(OC)c(C)c2)cc1,-,-,24716,-
CCCCSc1nsc(NC(C)=O)n1,-,-,22275,-
O=C(NNc1nc(-c2ccccc2)cs1)c1ccccc1,-,-,22139,-
O=c1[nH]c2cc3c(cc2cc1C(c1nnnn1CC1CCCO1)N1CCCCCC1)OCCO3 (stereo not drawn),-,-,22706,-
COc1cc2cc(C(c3nnnn3C(C)(C)C)N3CCc4ccccc4C3)c(=O)[nH]c2cc1OC (stereo not drawn),-,-,-,-
COc1ccc(C(=O)c2sc(Nc3ccccc3)c(C(=O)Nc3ccc(OC)c(OC)c3)c2N)cc1,-,-,-,-
CCCC(=O)Nc1ccc(C(=O)N/N=C/c2cccnc2)cc1,?,-,23205,-
Cc1ccc(/C(N)=N/OC(=O)Cc2cccs2)cc1,-,-,23460,-
Cc1ccccc1-n1ncc(C(C)NC(=O)c2ccco2)c1C (stereo not drawn),-,-,-,-
Cc1nc2ccccc2c(=O)n1-c1cccnc1,?,-,21722,-
C#CCN(CC(=O)OCC)S(=O)(=O)CCNC1CC1,-,-,-,-
Cc1cc(C(=O)NNC(=S)NCC2CCCO2)cs1 (stereo not drawn),-,-,19574,-
Cc1cccc(-n2c(C)cc(/C=N/NC(=O)c3ccc(CN4CCOCC4)cc3)c2C)c1,-,-,-,-
Cc1ccc(C)c(NC(=O)C2CC(Cl)=CCC2C(=O)O)c1 (stereo not drawn),-,-,-,-
CC(C)N(C(=O)CSc1nnc(-c2cc3ccccc3cc2O)n1Cc1ccco1)C(C)C,?,-,20006,-
Cc1cc2oc(=O)cc(CN3CCN(C/C=C/c4ccccc4)CC3)c2cc1O,-,-,23462,-
O=C(NC1CCCC1)C1CCCN(S(=O)(=O)c2ccc(-n3cnnn3)cc2)C1 (stereo not drawn),-,-,-,-
CN1CCN(C(=O)Nc2cccc3ccccc23)CC1,-,-,18834,-
CN(C)c1nc(Oc2ccc(=O)n(-c3ccccc3)n2)nc(N2CCOCC2)n1,?,-,21946,-
SMILES,BoNT-A LC inh2,BoNT F protease,Bead autofluor,Anthrax LF inh2
O=C1C2CC=C(Cl)CC2C(=O)N1c1ncn[nH]1 (stereo not drawn),-,-,-,-
COc1ccc(N(C)C(=O)C2CCCN2S(=O)(=O)c2cccc3nsnc23)c(OC)c1 (stereo not drawn),-,-,-,-
COc1ccccc1NC(=O)CNC(=O)c1ccccc1C,-,-,24190,-
COc1ccc(OC)c(NC(=O)COC(=O)CN2C(=O)NC3(CCCC3)C2=O)c1,-,-,-,-
Cn1c(=O)c2c(nc(SCC(=O)NC34CC5CC(CC(C5)C3)C4)n2C)n(C)c1=O,-,-,23851,-
Nc1c(C(=O)c2ccccc2)oc2ccc(Br)cc12,-,-,20833,-
Cc1ccc(NC(=O)C2CCCN(S(=O)(=O)c3ccc(-n4cnnn4)cc3)C2)cc1 (stereo not drawn),-,-,-,-
Cc1cc(=O)cc(C)n1-c1ccccc1Br,-,-,-,-
Cc1cc(=O)oc2cc(OCC(=O)Nc3nnc(C(C)C)s3)ccc12,-,-,-,-
Cc1cnn(CCC(=O)NNC(=S)Nc2ccccc2)c1,-,-,22734,-
NC(=O)c1sc2nc(-c3ccccc3)ccc2c1N,-,-,-,-
O=C(NCCCCNC(=O)C1CCCC1)C1CCCC1,-,-,22858,-
CCCCCC1NC(=O)NC1CCCCCC(=O)O (stereo not drawn),-,-,18045,-
COc1ccc(NC(=O)CNC(c2ccccc2)c2ccccc2)cc1Cl,-,-,-,-
O=C(NCc1ccc(F)cc1)c1cc(C2CCCCN2C(=O)c2ccc(Cl)cc2)on1 (stereo not drawn),-,-,-,-
CCOC(=O)C1CCN(Cc2ccc(F)cc2F)CC1,-,-,-,-
COc1ccc(NC(=O)C2CCCCN2S(=O)(=O)c2ccc(F)cc2)cc1 (stereo not drawn),-,-,-,-
O=C(Cn1cccc1)Nc1ccc(OC(F)(F)F)cc1,-,-,21063,-
Cc1ccc(NC(=O)CC2(CC(=O)O)CCCC2)cc1,-,-,-,-
CCOC(=O)c1cnc(-n2nc(C)cc2C)nc1N1CC(C)OC(C)C1 (stereo not drawn),-,-,21874,-
CCNC(=O)C1(C)CCN(C(=O)c2ccccc2OC)C1 (stereo not drawn),-,-,-,-
c1ccc(N2CCN(c3nc(-c4ccccn4)nc4ccccc34)CC2)cc1,-,-,-,-
CC[n+]1c(/C=C/C=C/N(C(C)=O)c2ccccc2)sc2ccccc21,?,?,-,?
CC1(C(=O)O)CCCN1C(=O)c1ccccc1OC(F)(F)F (stereo not drawn),-,-,-,-
O=C(NCc1ccc(Cl)cc1)C1=Cc2cc(Cl)ccc2OC1,-,-,21246,-
SMILES,BoNT-A LC inh2,BoNT F protease,Bead autofluor,Anthrax LF inh2
CC(=O)NC1(C(F)(F)F)C(=O)Nc2c1c(=O)[nH]c(=O)n2CCc1ccccc1 (stereo not drawn),-,-,-,-
CCCc1nc2scc(-c3ccccc3)c2c(=O)n1N,-,-,23965,-
CCCn1c(=S)[nH]c2cc(C(=O)N3CCN(C)CC3)ccc2c1=O,-,-,-,-
COc1ccc2c(c1)[nH]c1c(=O)n(CC3CCCO3)cnc12 (stereo not drawn),-,-,17272,-
CCC(=O)NC(C)C(c1cccs1)N1CCN(c2ccccc2)CC1 (stereo not drawn),-,-,-,-
COc1cc(/C=N/NC(=O)CSc2cc(C)c(Br)cc2C)ccc1O,-,-,-,-
CC12CCC(C(=O)Nc3cc(Cl)ccc3Cl)(C(Br)C1=O)C2(C)C (stereo not drawn),-,-,-,-
Cc1nn(-c2ccccc2)c(C)c1CNC(=O)c1ccc(S(=O)(=O)NCc2ccco2)cc1,-,-,-,-
CCOC(=O)c1nc(C)n(-c2cc(Cl)cc(Cl)c2)n1,-,-,17779,-
COc1ccccc1C(=O)Nc1ccc2c(c1)nc(CCNC(C)=O)n2C,-,-,21508,-
COc1ccc(S(=O)(=O)NCc2cccs2)cc1,-,-,21782,-
COc1ccccc1/C=C/C(=O)NCC(=O)n1nc(C)cc1C,-,-,-,-
